PubChem BioAssay (Tox21)
Records with an inconclusive call do not appear. Entries that show only a call come without a potency. Where a structure was tested more than once in an assay, its records may differ in their call. Calls of active or inactive are those of the source. Unless noted, the call rests on the fitted dose curve; in most records, active means well fitted curve in the direction sought with a large enough effect in the repeat runs; inconclusive means weak or mixed curves; inactive means no such curve, though single readings can be large; an effect the other way counts as inactive or inconclusive.

Experiments:
[1] = A CellTox Green Cytotoxicity Assay to monitor cytotoxicity in HEK293 cells - 32 hour (AID 1224881); further: nearly all actives have a fitted effect of over 40% in size; further: potency means the concentration at half of the fitted maximal effect
Outline: (§1)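 Fluorescence from a DNA-binding dye excluded by viable cells was measured repeatedly in the same HEK293 wells (600 cells/well) during continuous compound exposure at 37 C. Each assay gives one read point: 0, 8, 16, 24, 32 or 40 h.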

[2] = A CellTox Green Cytotoxicity Assay to monitor cytotoxicity in HepG2 cells - 32 hour (AID 1224883); further: nearly all actives have a fitted effect of over 50% in size; further: potency means the concentration at half of the fitted maximal effect
Outline: (§2)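 Real-time cytotoxicity: fluorescence of a cell-impermeant cyanine dye binding DNA of dead HepG2 cells, measured repeatedly (0–40 h) during compound exposure at 37 C. Cells seeded 600/well with reagent, dosed after 5 h.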

[3] = qHTS RealTime-Glo MT Cell Viability Assay in HepG2 cells - 16 hour (AID 1224885); further: nearly all actives have a fitted effect of over 50% in size
Outline: (§3)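 HepG2 cells were seeded at 600 cells/well together with NanoLuc luciferase and a cell-permeant prosubstrate, preincubated 5 h at 37 C/5% CO2, then pin-dosed with compounds in DMSO. Nonlytic luminescence from viable cells was read at each time point.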

[4] = qHTS RealTime-Glo MT Cell Viability Assay in HEK293 cells - 8 hour (AID 1224887); further: top concentration of the series differs between compounds; nearly all actives have a fitted effect of over 50% in size
Outline: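 Luminescence, which tracks viable cell number through reduction of the prosubstrate to a NanoLuc substrate, was read over continuous 37 C culture. Cells (600/well) were premixed with reagent and rested 5 h before 23 nL of compound in DMSO was pinned.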

[5] = qHTS RealTime-Glo MT Cell Viability Assay in HepG2 cells - 0 hour (AID 1224889); further: nearly all actives have a fitted effect of over 50% in size
Outline: as §3

[6] = A CellTox Green Cytotoxicity Assay to monitor cytotoxicity in HepG2 cells - 8 hour (AID 1224890); further: nearly all actives have a fitted effect of over 45% in size
Outline: as §2

[7] = qHTS assay to identify small molecule antagonists of the estrogen receptor alpha (ER-alpha) signaling pathway using the BG1 cell line in the presence of 0.1 nM 17-beta-estradiol - cell viability counter screen (AID 1259241); further: nearly all actives have a fitted effect of over 40% in size
Outline: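 VM7Luc4E2 cells (endogenous ER-alpha, 4×ERE-luciferase), hormone-starved 5 days in charcoal-stripped FBS, were treated with compounds plus 0.1 nM 17beta-estradiol for 22 hr at 37C; viability read in same wells as CellTiter-Fluor live-cell protease fluorescence.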

[8] = qHTS assay to identify small molecule antagonists of the androgen receptor (AR) signaling pathway using the MDA cell line in the presence of 0.5 nM R1881 - cell viability counter screen (AID 1259242); further: nearly all actives have a fitted effect of over 45% in size
Outline: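 Live-cell protease activity was measured by CellTiter-Fluor fluorescence after 30 min. Before that, MDA-kb2 MMTV-luciferase cells had 16 hr at 37C without CO2, exposed to test compounds and 0.5 nM R1881 final.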

[9] = target: Estrogen receptor (Homo sapiens) (UniProt P03372); assay: qHTS assay to identify small molecule antagonists of the estrogen receptor alpha (ER-alpha) signaling pathway using the BG1 cell line in the presence of 0.1 nM 17-beta-estradiol (AID 1259244); further: nearly all actives have a fitted effect of over 50% in size
Outline: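 Luciferase luminescence (ONE-Glo, 30 min at room temperature) was read after 22 hr at 37C exposure to compounds plus 17beta-estradiol at 0.1 nM final. Cells were VM7Luc4E2 with endogenous ER-alpha and an ERE-driven luciferase, pre-cultured 5 days in hormone-depleted medium.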

[10] = qHTS assay to identify small molecule HDAC inhibitors (AID 1259364); further: top concentration of the series differs between compounds; nearly all actives have a fitted effect of over 45% in size
Outline: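 Luminescence read after 30 min room-temperature HDAC-Glo incubation measures cellular class I/II HDAC activity. Compounds were applied for 2 hr at 37 C to HCT-116 wild-type cells seeded the day before.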

[11] = qHTS assay to identify small molecule HDAC inhibitors - cell viability counter screen (AID 1259365)
Outline: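 Wild-type HCT-116 cells were seeded at 1,500 per well, incubated overnight at 37 C, then exposed to compounds in DMSO for 2hr. Viability was read by CellTiter-Glo luminescence after 30min at room temperature.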

[12] = qHTS assay to identify small molecule agonists of the sonic hedgehog signaling (Shh) pathway - cell viability counter screen (AID 1259366); further: nearly all actives have a fitted effect of over 50% in size; further: potency means the concentration at half of the fitted maximal effect
Outline: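 NIH/3T3-derived 3T3 Gli1-Luc cells (stable Gli1-responsive firefly luciferase reporter) were seeded, rested 4 hr at 37 C/5% CO2, then exposed to compounds in DMSO for 24 hr; viability was read by CellTiter-Fluor fluorescence in the same wells.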

[13] = qHTS assay to identify small molecule antagonists of the sonic hedgehog signaling (Shh) pathway - cell viability counter screen (AID 1259367); further: nearly all actives have a fitted effect of over 55% in size; further: potency means the concentration at half of the fitted maximal effect
Outline: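 Conditioned medium drove Shh signaling in 3T3 Gli1-Luc cells exposed to compounds at 37C and 5% CO2. Viability was determined from CellTiter-Fluor fluorescence, with reagent incubated 1 hr after 23 hr of treatment.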

[14] = qHTS assay to identify small molecule agonists of the sonic hedgehog signaling (Shh) pathway (AID 1259368; calls by dose curve; further: series mostly up to about 92 µM; nearly all actives have a fitted effect of over 15% in size)
Outline: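 Luminescence was read after 30 min at room temperature with luciferase reagent. Before that, 3T3Gli1-Luc cells (NIH/3T3 clone, stable Gli1-Luc reporter; 2,000/well) were exposed to compounds for 24 hr at 37C, 5% CO2, compounds being added 4 hr post-plating.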

[15] = A CellTox Green Cytotoxicity Assay to monitor cytotoxicity in HEK293 cells - 8 hour (AID 1224884); further: nearly all actives have a fitted effect of over 35% in size
Outline: as §1

[16] = qHTS RealTime-Glo MT Cell Viability Assay in HEK293 cells - 24 hour (AID 1224886); further: nearly all actives have a fitted effect of over 50% in size; further: potency means the concentration at half of the fitted maximal effect
Outline: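 HEK293 cells were seeded at 600 cells/well together with NanoLuc luciferase and cell-permeant prosubstrate, preincubated 5 h at 37 C/5% CO2, then given compound in DMSO by pintool. Luminescence from viable-cell prosubstrate reduction was read repeatedly over 40 h.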

[17] = A CellTox Green Cytotoxicity Assay to monitor cytotoxicity in HEK293 cells - 16 hour (AID 1224888); further: nearly all actives have a fitted effect of over 35% in size
Outline: as §1

[18] = A CellTox Green Cytotoxicity Assay to monitor cytotoxicity in HepG2 cells - 0 hour (AID 1224882); further: nearly all actives have a fitted effect of over 35% in size
Outline: as §2

[19] = qHTS assay to identify small molecule phospholipidosis (PLD) inducers (AID 1259344; active means well fitted curve in the direction sought with a large enough effect; an effect the other way counts as inactive or inconclusive)
Outline: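 After 4 h attachment on collagen I, HepG2 cells were dosed with compound alongside LipidTOX Red, kept 24 h at 37 C, fixed, and imaged for lamellar phospholipid pits.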

Chain of Estrogen receptor (Homo sapiens) (P03372 whole entry, looked up): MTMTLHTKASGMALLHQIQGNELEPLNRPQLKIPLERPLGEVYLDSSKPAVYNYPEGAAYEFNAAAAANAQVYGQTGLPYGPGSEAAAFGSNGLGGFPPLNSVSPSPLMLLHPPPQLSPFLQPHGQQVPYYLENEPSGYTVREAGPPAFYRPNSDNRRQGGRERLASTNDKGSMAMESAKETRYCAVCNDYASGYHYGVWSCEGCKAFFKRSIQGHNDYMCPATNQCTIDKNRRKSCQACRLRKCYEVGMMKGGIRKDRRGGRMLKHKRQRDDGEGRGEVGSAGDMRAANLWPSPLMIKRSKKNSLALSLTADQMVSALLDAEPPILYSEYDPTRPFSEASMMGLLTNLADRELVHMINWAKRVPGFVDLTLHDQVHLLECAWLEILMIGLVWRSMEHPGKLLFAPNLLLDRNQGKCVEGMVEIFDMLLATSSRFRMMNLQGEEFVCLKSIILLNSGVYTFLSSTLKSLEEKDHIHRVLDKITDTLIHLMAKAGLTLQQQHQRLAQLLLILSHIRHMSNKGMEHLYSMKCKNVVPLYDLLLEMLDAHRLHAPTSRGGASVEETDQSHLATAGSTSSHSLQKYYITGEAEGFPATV

Row | Structure (SMILES) | Potency [1] | Potency [2] | Potency [3] | Potency [4] | Potency [5] | Potency [6] | Potency [7] | Potency [8] | Potency [9] | Potency [10] | Potency [11] | Potency [12] | Potency [13] | Potency [14] | Potency [15] | Potency [16] | Potency [17] | Potency [18] | outcome [19]
1 | COc1c(Cl)ccc(Cl)c1C(=O)O | inactive | inactive | inactive | inactive | inactive | inactive | inactive | inactive | inactive | inactive | inactive | inactive | inactive | inactive |  |  |  |  | 
2 | Oc1ccc(Cc2ccccc2O)cc1 | inactive | inactive | inactive |  | inactive | inactive | inactive | inactive | inactive | inactive | inactive | inactive | inactive | inactive | inactive | 12.3 µM (active) | inactive |  | 
3 | OC1CCCCC1 |  | inactive | inactive | inactive | inactive | inactive | inactive | inactive | inactive | inactive | inactive | inactive | inactive | inactive | inactive | inactive | inactive | inactive | 
4 | CCn1cc(C(=O)O)c(=O)c2cc3c(cc21)OCO3 | inactive | inactive | inactive | inactive | inactive | inactive | inactive | inactive |  | inactive | inactive | inactive | inactive | inactive |  |  |  | inactive | inactive
5 | Cc1ccc(Cl)cc1 | inactive | inactive | inactive | inactive | inactive | inactive | inactive | inactive | inactive | inactive | inactive | inactive | inactive | inactive |  | inactive | inactive |  | 
6 | C[n+]1ccn(CCO)c1 | inactive | inactive | inactive | inactive | inactive | inactive | inactive | inactive |  | inactive |  | inactive | inactive | inactive |  | inactive | inactive | inactive | 
7 | CN1CCCC1=O | inactive | inactive | inactive | inactive | inactive | inactive | inactive | inactive |  | inactive | inactive | inactive | inactive | inactive |  | inactive | inactive | inactive | 
8 | C=CC(C)(C)C | inactive | inactive | inactive | inactive | inactive | inactive | inactive | inactive | inactive | inactive |  | inactive | inactive | inactive |  | inactive | inactive | inactive | 
9 | Cc1cc(C)cc(O)c1 | inactive | inactive | inactive | inactive | inactive | inactive | inactive | inactive |  | inactive |  | 8.65 µM (active) and inactive | 2.44 µM (active) and inactive | inactive |  | inactive | inactive | inactive | 
10 | CC1=CC(=O)CC(C)(C)C1 | 40 µM (active) and inactive | 25.3 µM (active) and inactive | inactive | inactive | inactive | inactive |  | inactive |  | inactive |  | inactive | inactive | inactive |  | inactive | inactive | inactive | 
11 | CCCCCCC(=O)O |  | inactive | inactive | inactive | inactive | inactive | inactive | inactive |  | inactive | inactive | inactive | inactive | inactive | inactive |  |  | inactive | 
